Assay outcomes (PubChem BioAssay)
ATXN viability: cell viability loss in ATXN counter-screen. S2 cells (HEK-293 line with an ATXN2-luciferase reporter) viability, CellTiter-Fluor protease fluorescence, 24 h. Potency, µM (top dose mostly 56.7 µM), most hits filed as cytotoxic. 0.49% of 400,000 active. AID 651635; further: potency means the concentration at half of the fitted maximal effect; nearly all actives have a fitted effect of over 40% in size
IL1B secr inh: inflammasome signaling inhibition, IL-1 beta readout; AID 743279; 4.7% of 360,000 active; THP-1 LPS/ATP IL-1B secretion, AlphaLISA, 16 h; hits give low values; activity change, % at 57.5 µM; in the data active means activity change below about -50%; inconclusive means mostly about -30% to -49%; further: on the % scale 0 is the no-effect control and ±100 the full control effect
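Secreted IL-1B measured by AlphaLISA bead assay after 16 h compound exposure of THP-1 cells; compounds (final up to 57.5 uM) added 1 h before LPS (250 ng/mL) and ATP (1.25 mM) stimulation; lower signal means less secretion.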
ATXN2 expr inh: inhibitors of ATXN2 expression; HEK-293 ATXN2-luciferase reporter, luminescence, 24 h; Potency, µM (top dose mostly 57 µM), without a hit: at the top dose activity change, negative = inhibition, usual class: inhibitors; 0.72% of 360,000 active; AID 1745845; further: potency means the concentration at half of the fitted maximal effect; on the % scale 0 is the no-effect control and ±100 the full control effect; nearly all actives have a fitted effect of over 55% in size
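qHTS (up to 57 uM final) was run with 24 h compound exposure of reporter cells at 37 °C. Each well was multiplexed: SteadyGlo luminescence measured ATXN2-luciferase expression after a fluorogenic Gly-Phe-AFC viability readout (25 uM final).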
SW480 rerep: induces DNA re-replication in SW480 colon adenocarcinoma cells; 1.8% of 340,000 active; SW480 DNA re-replication, Hoechst DNA content imaging, 48 h; Potency, µM (highest dose often 46.1 µM), for inactives: at the top dose re-replication activation, hits mostly activators; further: potency means the concentration at half of the fitted maximal effect; % of control where 0% means no effect; nearly all actives have a fitted effect of over 55% in size
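DNA re-replication was detected as more nuclei of elevated Hoechst intensity after 48 hr exposure to compound (23 nL pinned per well of 250 cells).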
MCF10A rereplic: induces DNA re-replication in MCF 10a normal breast cells; Potency, µM (titrated, usually from 46.1 µM), for the others: at the highest dose activity, positive = re-replication, actives largely listed as activators; 2.9% of 350,000 active; MCF 10A DNA re-replication, Hoechst nuclear intensity, 48 h; AID 624296; further: potency means the concentration at half of the fitted maximal effect; % of control where 0% means no effect; nearly all actives have a fitted effect of over 50% in size
PINK1 modulator: changes PINK1 expression; PINK1 immunofluorescence, high-content cytometry, 24 h; Potency, µM (series often up to 76.6 µM), for the others: at the highest dose activation (PINK1 increase), most hits filed as activators; 0.2% of 410,000 active; active means well fitted activation curve with a large enough effect; inconclusive means small, poorly fitted or top-dose-only effect; cell line not stated here; further: potency means the concentration at half of the fitted maximal effect; % of control where 0% means no effect; nearly all actives have a fitted effect of over 65% in size
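PINK1 protein level read as immunofluorescence by microplate cytometer in a fixed, stained stable cell line after 24 h exposure to five compound concentrations, with CCCP as control.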
The depositor's hits bear a star; i = inactive; ? = inconclusive; nt = no result given; [ ] = another dose, or the depositor's remark. Sampled rows, rich in hits. Any-hit rate of the full collection: about 7.1%. Unless noted, the call rests on the fitted dose curve; in most records, active means well fitted curve in the direction sought with a large enough effect; inconclusive means small, poorly fitted or top-dose-only effect, or another doubt; inactive means no such curve, though single readings can be large; an effect the other way counts as inactive or inconclusive.

SMILES | ATXN viability | IL1B secr inh | ATXN2 expr inh | SW480 rerep | MCF10A rereplic | PINK1 modulator
N#CCCn1c(=O)c(-c2ccc(Cl)cc2)nc2cnc(N3CCOCC3)nc21 | nt | nt | nt | nt | nt | 0%
CC1CC(C)CN(C(=O)C(C)N2CCN(S(=O)(=O)c3cccs3)CC2)C1 (stereo unspecified) | i | 2 | 3% | -3% | -1% | 0%
O=C(c1cn(-c2ccccc2)nc1-c1ccc(Br)cc1)N1CCOCC1 | i | 24 | -4% | 23µM* | 5% | 7%
O=C(CC1C(=O)NCCN1Cc1cccc(Oc2ccccc2)c1)NCCc1cnccn1 (stereo unspecified) | i | ? | nt | 3.3µM* | 4% | 0%
Cc1nnc(N2CCCCC2)c2ccccc12 | i | -5 | -4% | -3% | 3% | -2%
O=C(Nc1sc2c(c1C(=O)O)CCCC2)c1cccs1 | nt | 8 | nt | -5% | 4% | nt
CC(C)(C)c1ccc(Oc2ccc(N)cn2)cc1 | i | 5 | 9.5µM* | -6% | -1% | 2%
COc1cccc(CNc2nc(NCC3CC3)nc3ccsc23)c1 | ? | -72* | ? | nt | nt | ?
COc1cc(Cl)c(CN2CCC(CO)(CCOc3ccccc3)CC2)cc1OC | i | ? | -11% | -25% | ? | 1%
COC(=O)[C@]12CCCCC=C1N(Cc1ccc(Cl)cc1Cl)C(=O)[C@H](CC(=O)NCCc1ccccc1OC)C2 | ? | -61* | ? | nt | nt | 1%
O=C(NCc1ccccc1Br)C1CCCN(C(=O)N2CCOc3ccccc32)C1 (stereo unspecified) | nt | nt | nt | nt | nt | -2%
CCN(CC)CCN1C(=O)C(O)=C(C(C)=O)C1c1ccccc1[N+](=O)[O-] (stereo unspecified) | i | 17 | 28% | ? | 21µM* | 3%
Cc1cc(C)c(NC(=O)COC(=O)c2cccc3c2C(=O)c2ccccc2C3=O)c(C)c1 | i | ? | -26% | -6% | ? | 1%
Cc1cccc(NC(=O)CN2C(=O)CCc3ccccc32)c1C | i | nt | -2% | nt | nt | 2%
Cc1ccccc1C(=O)Nc1cccc(NC(=O)c2ccc(F)cc2)c1 | i | -50* | -4% | -9% | 3% | 1%
C=CCSC(=C(C#N)C#N)c1cc2c([nH]1)CCCC2 | i | -115* | -30% | ? | ? | -1%
CCCCN(C(=O)c1cc(S(=O)(=O)N2CCOCC2)ccc1N1CCOCC1)c1ccccc1 | i | -14 | nt | nt | nt | 0%
Oc1ccc(Nc2nc(Cl)nc(NCc3ccco3)n2)cc1 | i | -109* | 21% | ? | ? | ?
CCN(c1ccccc1)S(=O)(=O)c1ccc(Cl)c(NC(=O)Nc2ccc(Cl)cc2C#N)c1 | i | -53* | 0% | ? | ? | -2%
CCN1C=C(Cc2cccs2)C2=C(C1)C(c1cccs1)C(C#N)=C(N)O2 (stereo unspecified) | i | -26 | -6% | 25% | 21µM* | 0%
Cc1cc(C(=O)N[C@@H](c2ccccc2)[C@]2(C)C[C@H]2[C@@H](C)C(=O)Nc2ccc3ccccc3c2)no1 | i | 6 | -7% | -1% | 0% | 2%
Cc1nc(Nc2n[nH]c3c2CN(C(=O)N[C@H](CN(C)C)c2ccccc2)C3(C)C)c2sccc2n1 | nt | nt | 17µM* | nt | nt | nt
CCn1cc([N+](=O)[O-])c(C(=O)N2N=C(c3ccc(Cl)c(Cl)c3)CC2c2ccccc2O)n1 (stereo unspecified) | nt | -85* | ? | ? | ? | -2%
c1ccc(-c2cn(-c3ccccc3)c3[n+]2CCS3)cc1 | i | -12 | -35% | 6% | 3% | -1%
CCN1CCOC(=O)C1CC(=O)Nc1cc(Cl)ccc1OC (stereo unspecified) | i | nt | 3% | nt | nt | -1%
Cc1cccc2cc3c(nc12)SC(=NCC1CCCO1)N(Cc1ccco1)C3 (stereo unspecified) | i | -100* | -19% | 5.8µM* | ? | 2%
